Experimental data taken from PubChem BioAssay (NCATS).
Results filed as inconclusive are left out. Calls of active or inactive are those of the source. The call rests on the fitted dose curve; in most records, active means well fitted curve in the direction sought with a large enough effect; inconclusive means small, poorly fitted or top-dose-only effect, or another doubt; inactive means no such curve, though single readings can be large; an effect the other way counts as inactive or inconclusive.

Assays:
[1] = target: Cellular tumor antigen p53 (Homo sapiens) (UniProt P04637); assay: Primary qHTS for small molecule compounds that upregulate eGFP-tagged delta133p53alpha (in N-terminal) cells. (AID 2060322); details: NCI-H358 eGFP-delta133p53alpha fluorescence, 24 h; activation: hits give high values;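 further: cells pre-induced with doxycycline then dosed without doxycycline; series mostly up to about 56 µM; 0% = DMSO vehicle and 100% = reference activator; nearly all actives have a fitted effect of over 75% in size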
Outline: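 NCI-H358 cells pre-induced 24 h with 10 ng/ml doxycycline for eGFP-delta133p53alpha, plated dox-free and exposed 24 h at 37C to titrated compounds. Fixed, Hoechst-stained; gated GFP peak intensity by laser scanning cytometry, normalized to DMSO (0%) and 57.5 uM 5-azacytidine (100%).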

[2] = target: Aldehyde dehydrogenase, mitochondrial (Homo sapiens) (UniProt P05091); assay: qHTS for Inhibitors of the Aldehyde Dehydrogenase Family (ALDH2) Primary screen (AID 2061308);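 further: plate controls were vehicle for no effect and reference inhibitor for full effect; nearly all actives have a fitted effect of over 55% in size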
[3] = target: Retinaldehyde dehydrogenase 3 (Homo sapiens) (UniProt P47895); assay: qHTS for Inhibitors of the Aldehyde Dehydrogenase Family (ALDH1A3) Primary screen (AID 2061315);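 further: plate controls were DMSO vehicle for no effect and reference inhibitor for full effect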

Sequence of Cellular tumor antigen p53 (Homo sapiens) (P04637 whole entry, looked up): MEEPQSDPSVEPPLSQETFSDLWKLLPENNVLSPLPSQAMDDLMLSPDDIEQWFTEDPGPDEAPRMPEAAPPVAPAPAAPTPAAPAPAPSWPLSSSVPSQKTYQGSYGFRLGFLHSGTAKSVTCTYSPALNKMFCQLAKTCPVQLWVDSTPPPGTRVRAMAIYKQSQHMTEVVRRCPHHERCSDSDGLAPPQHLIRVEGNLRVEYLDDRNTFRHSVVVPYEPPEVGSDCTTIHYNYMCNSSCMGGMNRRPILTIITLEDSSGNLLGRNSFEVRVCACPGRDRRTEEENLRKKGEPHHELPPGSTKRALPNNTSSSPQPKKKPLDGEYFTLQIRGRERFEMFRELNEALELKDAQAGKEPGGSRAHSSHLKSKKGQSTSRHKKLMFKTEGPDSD

CC1CC(=O)C2=C(C1)C1OC1C1(O)C2C(=O)c2cccc(O)c2C1O (configuration not stated)
inactive: activation [1] 4.58% | Potency [2] | Potency [3]

C=CC(C)(CCC=C(C)C)O[C@@H]1O[C@H](CO)[C@@H](O)[C@H](O)[C@H]1O (some centres not stated)
inactive: activation [1] 3.57% | Potency [2] | Potency [3]

COc1cc(C2Oc3c(OC)cc(CCCO)cc3C2CO)ccc1O[C@H]1O[C@H](C)[C@@H](O)[C@H](O)[C@@H]1O (some centres not stated)
inactive: activation [1] -13.7% | Potency [2] | Potency [3]

Nc1nc2c(ncn2[C@@H]2O[C@@H]3COP(=O)(O)O[C@H]3[C@H]2O)c(=O)[nH]1
inactive: activation [1] 12.3% | Potency [2] | Potency [3]

CC(C)C(=O)O[C@@H]1[C@@H](O)[C@@H](O[C@H]2O[C@H](CO)[C@@H](O)[C@H](O)[C@H]2O)O[C@H](CO)[C@H]1O
inactive: activation [1] 3.82% | Potency [2] | Potency [3]

CC(C)C(NC(=O)c1ccc2ccccc2n1)C(=O)NC(CC(=O)O)C(=O)COc1c(F)cccc1F (configuration not stated)
inactive: activation [1] 2.33% | Potency [2] | Potency [3]

C=C(C(=O)O)[C@@H]1CC[C@@]2(C)CCC[C@@](C)(O)[C@@H]2C1
inactive: activation [1] 10.7% | Potency [2] | Potency [3]

CC(C)CC(=O)OC[C@H]1O[C@@](COC(=O)CC(C)C)(O[C@H]2O[C@H](CO)[C@@H](O)[C@H](O)[C@H]2OC(=O)CC(C)C)[C@@H](OC(=O)CC(C)C)[C@@H]1O
inactive: activation [1] -7.14% | Potency [2] | Potency [3]

C=CC1(C)CC=C2C(CCC3C(C)(C(=O)O)CCCC23C)C1 (configuration not stated)
inactive: activation [1] -1.53% | Potency [2] | Potency [3]
